# Shown are actives, neighbours in structure and some others; about 3.7% of the full set was active somewhere.
# tim23-1 inh = growth inhibitors of tim23-1 mutant yeast | 330,000 compounds, 1.3% hits | S. cerevisiae tim23-1 growth, BacTiter-Glo luminescence, 24 h | inhibition, % at 20 µM | AID 463212;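 active means growth inhibition of the mutant yeast at or above 50%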;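 further: temperature-sensitive mutant grown at 25 °C; plate controls were DMSO-treated mutant yeast for no effect and medium wells lacking yeast for full effect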
# tim10-1 inh = growth inhibitors of tim10-1 mutant yeast; S. cerevisiae tim10-1 ts strain growth, BacTiter-Glo, 24 h; inhibition, % at 20 µM; 330,000 compounds, 2.2% hits; AID 463190;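 active means inhibition of at least 40%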;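 further: mutant grown at 25 °C; 0% = DMSO wells with yeast and 100% = wells holding no yeast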
# V-ATPase pHluor = yeast V-ATPase proton transport regulation by pHLuorin; response, % at 10 µM; S. cerevisiae, pHLuorin cytosolic pH fluorescence; AID 504577; 350,000 compounds, 0.37% hits; in the data active means response mostly above about 7.3%, no sharp cut-off; inactive means mostly below about 5.4%; further: actives read high
# TIM10 inh = growth inhibitors of TIM10 yeast strain | S. cerevisiae TIM10 strain growth, BacTiter-Glo luminescence, 24 h | inhibition, % at 10 µM | 330,000 compounds, 1.4% hits | AID 463195;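 active means inhibition of 40% or more at the single tested concentration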;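 further: wild-type TIM10 isogenic control strain grown at permissive 25 °C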
# PfHsp90 yeast 2 = growth inhibition of yeast expressing Plasmodium Hsp90 | 310,000 compounds, 0.32% hits | inhibition, % at 9.4 µM | S. cerevisiae expressing PfHsp90, BacTiter-Glo ATP, 48 h; yeast lacking PDR1 and PDR3 efflux regulators;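 active means every replicate shows inhibition above about 80%, whatever the replicate mean, limit read from the data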;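 further: 0% = DMSO neutral controls and 100% = 20 µM radicicol positive controls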
# tim23-1 confirm = tim23-1 yeast growth inhibition, confirmed; shares compounds with tim23-1 inh; S. cerevisiae tim23-1 growth, BacTiter-Glo luminescence, 24 h; inhibition, % at 20 µM; 4,400 compounds, 83% hits; AID 463218;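 active means inhibition above about 39% in either of two replicate wells at 20 µM, limit read from the data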;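 further: temperature-sensitive tim23-1 mutant grown at 25 °C; 0% = DMSO wells with yeast and 100% = medium wells without yeast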
# * = called active by the depositor; · = not tested or not shown.
SMILES,tim23-1 inh,tim10-1 inh,V-ATPase pHluor,TIM10 inh,PfHsp90 yeast 2,tim23-1 confirm
CCc1ccc2c(c1)/C(=C/C(=O)c1cccs1)C(=O)N2,54*,2,4,33,124*,-101
Nc1nnc(-c2cc3ccccc3oc2=O)s1,6,13,0,16,5,·
COc1ccccc1N(CC(=O)NC1CCCC1)C(=O)CCC(=O)Nc1ccccn1,1,-3,0,13,-6,·
O=C(c1cc2ccccc2oc1=O)N(Cc1ccco1)C1CCS(=O)(=O)C1 (stereo not given),94*,6,7,4,-20,13
COc1ccc(C(=O)Nc2nc3ccccc3s2)cc1,55*,-12,3,6,1,25
CCN(CC(=O)NCc1cccs1)C(=O)COc1ccc(C(C)=O)cc1,-11,-6,-1,0,6,·
Cc1cc2cc(CN(CC3CCCO3)C(=S)Nc3ccccc3)c(=O)[nH]c2cc1C (stereo not given),55*,18,3,32,-33,50*
CC1(C2CC2)NC(=O)N(CC(=O)Nc2ccccc2C#N)C1=O (stereo not given),-3,-1,8,4,·,·
C#CCOCCOCCOCCNc1nc(N2CCN(C(=O)CCCCCCCCCCNC(=O)[C@H](CCCCN)n3cc(CCO)nn3)CC2)nc(N2CCN(C(=O)CCCCCCCCCCNC(=O)[C@H](CCCCN)n3cc(C[C@@H](C)CC)nn3)CC2)n1,57*,28,·,13,·,56*
CSCCC(NC(=O)c1ccccc1)C(=O)N1CCN(C(=O)c2ccccc2)CC1 (stereo not given),-7,-3,3,-2,3,·
COc1cc(SC)ccc1C(=O)N(Cc1ccccc1)c1ccccn1,31,20,-3,19,·,·
COc1cc(C(=O)NCCCCc2ccccc2)cc(OC)c1OC,11,1,-5,-7,8,·
C/C(=N\OC(=O)c1c(-c2ccccc2Cl)noc1C)c1ccncc1,-6,9,0,16,·,·
C#CCOCCOCCOCCNc1nc(N2CCN(C(=O)CCCCCCCCCCNC(=O)[C@H](CO)n3cc(CCCCCN)nn3)CC2)nc(N2CCN(C(=O)CCCCCCCCCCNC(=O)[C@H](CCCN=C(N)N)n3cc(C[C@@H](C)CC)nn3)CC2)n1,52*,34,·,20,·,49*
Cc1ccc(-c2nnc(N3CCC(C)CC3)c3ccccc23)cc1C,48,19,-1,4,0,·
Cc1ccc(C(=O)NCC(=O)OCn2nnc3ccccc3c2=O)cc1,0,-31,-2,-18,11,·
Oc1ccc(-c2csc(-c3cccnc3)n2)cc1O,-34,-17,2,13,-15,·
COc1ccc(NCc2ccc([N+](=O)[O-])s2)cc1,58*,20,-2,29,1,69*
CCN(CC)CCOCCn1c(C)ccc1C,·,·,5,·,7,·
N/C(=N\OC(=O)CCC1CCCC1)c1cccnc1,23,38,4,9,11,·
CCOC(=O)Cc1cc(=O)n2[nH]c(C)c(-c3ccccc3)c2n1,13,3,-3,6,8,·
CC1CC1C(=O)Nc1nc2ccc(Cl)cc2s1 (stereo not given),56*,40,12,34,-67,53*
O=S(=O)(c1ccc2c(c1)C(O)c1ccccc1CC2)C(F)(F)F (stereo not given),63*,34,-5,24,7,45*
O[C@@H]1CN(C2CCCCC2)CC[C@H]1N1CCN(CCc2ccccc2)CC1,-115,-35,-1,-71,-9,·
COc1ccc(/C=C/C(=O)O)cc1S(=O)(=O)N1CCCCC1,9,14,-2,1,-18,·
SMILES,tim23-1 inh,tim10-1 inh,V-ATPase pHluor,TIM10 inh,PfHsp90 yeast 2,tim23-1 confirm
C/C(=N\NC(=O)c1ccc(Cl)cc1)c1ccccn1,50*,6,3,22,-17,45*
CCOc1cc(/C=C2\COc3ccccc3C2=O)cc(Br)c1OCC(=O)N(C)C,50*,10,4,2,47,57*
CC(=O)NS(=O)(=O)c1ccc(Nc2ccc([N+](=O)[O-])c3nonc23)cc1,10,8,8,16,5,·
Nc1c(N(CCCO)C(=O)CCCN2C(=O)c3cccc4cccc(c34)C2=O)c(=O)[nH]c(=O)n1Cc1ccccc1,·,·,-1,·,·,·
CCN(CC)S(=O)(=O)c1cccc(NC(=O)c2cccc(S(=O)(=O)N3CCCC3)c2)c1,16,14,-1,5,-11,·
COc1ccccc1/C=C/C(=O)NC(=S)NC(C)C,59*,-3,-1,11,6,41*
N=C(N)SCc1ccccn1,-2,-8,1,-6,17,·
CCCCCc1c(C)nc(Nc2nc(C)c3cc(OC)ccc3n2)[nH]c1=O,9,7,4,16,7,·
Cc1cc(C)cc(N(C(C)C(=O)NC2CCCC2)S(C)(=O)=O)c1 (stereo not given),88*,12,0,-11,-21,11
Cn1c(=O)[nH]c(=O)c2c1nc(N1CCCCC1)n2CC(O)COc1ccc([N+](=O)[O-])cc1 (stereo not given),5,7,6,1,-8,·
CC1NC(=O)c2cc3ccccc3cc2-n2c1nc1cc(Cl)ccc1c2=O (stereo not given),·,·,1,·,·,·
Cc1cc2ncn(C(=O)c3c(-c4c(Cl)cccc4Cl)noc3C)c2cc1C,6,11,0,4,11,·
CCOC(=O)[C@H]1[C@H]2COc3ccc(Br)cc3[C@@H]2N2C(=O)CN(Cc3ccccc3)C(=O)[C@@]12C,19,13,-2,6,-6,·
NC(=O)c1ccccc1NC(=O)COc1ccc2c(c1)OCO2,-2,-23,3,13,-6,·
CCOC(=O)C1CCCN(C(=S)Nc2ccc(Nc3ccccc3)cc2)C1 (stereo not given),52*,38,6,20,19,41*
COc1ccc(/C=N\NC(=O)c2cc(O)c(O)c(O)c2)cc1CN1CCN(c2ccc(F)cc2)CC1,·,·,2,·,4,·
O=C(Nc1ccc2nc(-c3ccc(Br)o3)[nH]c2c1)c1cccs1,73*,18,-2,38,·,72*
COc1cccc(C(=O)Nc2nc3ccccc3[nH]2)c1,6,-12,3,5,17,·
Cc1ccc(C(=O)C(C)OC(=O)c2cc3cc([N+](=O)[O-])ccc3oc2=O)cc1 (stereo not given),72*,-18,-5,2,21,55*
CCOC(=O)/C(=C\c1cn(C)c2ccccc12)[N+](=O)[O-],54*,27,3,25,7,58*
O=C(Nc1ccc(S(=O)(=O)N2CCCCC2)cc1)c1ccccc1F,29,31,4,25,-16,·
COc1cc(OC)c(C(=O)OCC(=O)Nc2cc(C)on2)cc1OC,6,11,1,1,7,·
CCc1ccc(NC(=O)/C(C#N)=C/c2ccncc2)cc1,74*,37,1,22,-8,66*
O=S(=O)(Nc1ccc(O)c2ccccc12)c1cccs1,57*,12,4,29,2,44*
Brc1ccc(OCc2nc(-c3ccccn3)n[nH]2)cc1,52*,19,-2,6,-25,53*
C=CCN1C(=O)/C(=C/C(=O)OC)S/C1=N\NC(=O)c1ccccc1,59*,22,1,22,·,38*
C(=N\N1CCN(C2c3ccccc3-c3ccccc32)CC1)/c1ccccn1,54*,24,2,36,-1,32

# Screens (PubChem)
